PubChem BioAssay AID651818 (Broad Institute, 2012)
Entries with a potency or affinity are not part of this list. Inconclusive results are not listed. The source made the active and inactive calls. Cut-off read from the data, not from the text of the source: inconclusive = activity change below about -55%; inactive = above that.

Test: intracellular Trypanosoma cruzi inhibitors in host cells – cell-based, plate reader, cherry-pick samples, set 3, dose response (AID 651818)
Settings: series mostly up to 10 µM; activity change, negative = inhibition: at the top concentration

Row | SMILES | activity change, negative = inhibition
1 | COc1ccc(NC(=O)N(C)C[C@H]2Oc3c(NC(=O)C4CCOCC4)cccc3C(=O)N([C@H](C)CO)C[C@@H]2C)cc1 | -21.6% (inactive)
2 | C[C@H](CO)N1C[C@H](C)[C@H](CN(C)C(=O)Nc2ccccc2)Oc2c(NC(=O)Nc3ccc(C(F)(F)F)cc3)cccc2C1=O | -8.83% [at 5 µM] (inactive)
3 | CC(C)NC(=O)Nc1cccc2c1O[C@H](CN(C)Cc1ccc3c(c1)OCO3)[C@@H](C)CN([C@H](C)CO)C2=O | -45.6% (inactive)
4 | COc1ccc(S(=O)(=O)N(C)C[C@H]2Oc3c(NS(=O)(=O)c4ccc(F)cc4)cccc3C(=O)N([C@H](C)CO)C[C@H]2C)cc1 | -5.26% (inactive)
5 | C[C@H]1CN([C@@H](C)CO)C(=O)c2cccc(NC(=O)c3ccncc3)c2O[C@@H]1CN(C)S(=O)(=O)c1ccccc1 | 16.5% (inactive)
6 | C[C@H](CO)N1C[C@H](C)[C@@H](CN(C)Cc2ccccc2)Oc2c(NS(C)(=O)=O)cccc2C1=O | 26.7% [at 5 µM] (inactive)
7 | C[C@@H]1CN([C@@H](C)CO)C(=O)c2cccc(NC(=O)c3cnccn3)c2O[C@@H]1CN(C)S(=O)(=O)c1cccs1 | -13% (inactive)
8 | C[C@H](CO)N1C[C@H](C)[C@H](CN(C)S(C)(=O)=O)Oc2c(NS(=O)(=O)c3ccc(Cl)cc3)cccc2C1=O | -12.3% (inactive)
9 | C[C@@H]1CN([C@H](C)CO)C(=O)c2cccc(NC(=O)c3ccncc3)c2O[C@@H]1CN(C)Cc1ccc(C(=O)O)cc1 | 18.1% (inactive)
10 | CC(C)NC(=O)N(C)C[C@@H]1Oc2c(NS(=O)(=O)c3ccc(F)cc3)cccc2C(=O)N([C@H](C)CO)C[C@@H]1C | 20.4% (inactive)
11 | CC(C)NC(=O)Nc1cccc2c1O[C@@H](CN(C)Cc1ccc(C(F)(F)F)cc1)[C@@H](C)CN([C@H](C)CO)C2=O | -18.5% (inactive)
12 | C[C@H](CO)N1C[C@H](C)[C@@H](CN(C)S(=O)(=O)c2ccc(Cl)cc2)Oc2c(NC(=O)C3CC3)cccc2C1=O | 20.4% (inactive)
13 | C[C@@H]1CN([C@@H](C)CO)C(=O)c2cccc(N(C)C)c2O[C@H]1CN(C)Cc1ccc2c(c1)OCO2 | 26.4% (inactive)
14 | C[C@@H]1CN([C@@H](C)CO)C(=O)c2cccc(NS(=O)(=O)c3cn(C)cn3)c2O[C@H]1CN(C)C(=O)Nc1ccc2c(c1)OCO2 | -29.3% (inactive)
15 | Cc1cc(C(=O)Nc2cccc3c2O[C@@H](CN(C)C(=O)Nc2ccccc2)[C@@H](C)CN([C@H](C)CO)C3=O)n(C)n1 | 4.05% (inactive)
16 | Cc1ccc(S(=O)(=O)N(C)C[C@H]2Oc3c(NC(=O)Nc4c(C)noc4C)cccc3C(=O)N([C@@H](C)CO)C[C@H]2C)cc1 | 4.2% (inactive)
17 | Cc1noc(C)c1NC(=O)Nc1cccc2c1O[C@@H](CN(C)Cc1ccc(-c3ccccc3)cc1)[C@@H](C)CN([C@@H](C)CO)C2=O | 25.3% (inactive)
18 | C[C@@H]1CN([C@@H](C)CO)C(=O)c2cccc(NC(=O)c3cnccn3)c2O[C@H]1CN(C)CC1CC1 | -22.2% (inactive)
19 | C[C@H](CO)N1C[C@H](C)[C@@H](CN(C)C(=O)Nc2ccc(C(F)(F)F)cc2)Oc2c(NS(=O)(=O)c3ccc(Cl)cc3)cccc2C1=O | 11% (inactive)
20 | Cc1noc(C)c1S(=O)(=O)Nc1cccc2c1O[C@@H](CN(C)CC1CC1)[C@@H](C)CN([C@H](C)CO)C2=O | -44.2% (inactive)
21 | C[C@H](CO)N1C[C@H](C)[C@@H](CN(C)Cc2ccc3c(c2)OCO3)Oc2c(NS(=O)(=O)c3ccc(Cl)cc3)cccc2C1=O | 0.07% (inactive)
22 | C[C@@H]1CN([C@@H](C)CO)C(=O)c2cccc(NS(=O)(=O)c3cn(C)cn3)c2O[C@H]1CN(C)C(=O)Nc1ccc(F)cc1 | -8.2% (inactive)
